Laboratory results reported in PubChem BioAssay.
Calls of active or inactive are those of the source.

How the values were obtained:
[1] = tested on: PRMT1 (protein arginine N-methyltransferase 1); experiment: PRMT1 binders on small-molecule microarrays, primary screen, biochemical, small-molecule microarray, 635 nm fluorescence (AID 1088); conditions: small-molecule microarray binding, higher = more signal;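 note: binding of Prmt1 protein to compounds spotted on small-molecule microarray slides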
[2] = yeast growth modulation, basal conditions, primary screen, YJM789 clinical isolate, OD600, 24 h (AID 1089);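 note: growth of clinical yeast isolate S. cerevisiae YJM 789 seeded 1000 cells per well; test concentration not given here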; conditions: S. cerevisiae YJM789 growth, higher = more signal, called active from +8 up or from −8 down
[3] = fission yeast growth modulation, primary screen, strain 972, OD600, 24 h, no modulator (AID 1090);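 note: basal condition with compound alone and no growth modifier present; test concentration not given here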; conditions: S. pombe 972 growth, higher = more signal, called active from +8 up or from −8 down
[4] = S. cerevisiae growth modulation with rapamycin, primary screen, strain BY4716, OD600, 96 h (AID 1091); conditions: higher = more signal, called active from +8 up or from −8 down; note: test concentration not given here
[5] = target: Torsin-1A-interacting protein 2 (Homo sapiens) (UniProt Q8NFQ8); experiment: LULL1 binders on small-molecule microarray, primary screen, cell lysate, human LULL1 lysate, 635/667 nm fluorescence (AID 1092); conditions: hLULL1 lysate binding, 635 nm fluorescence, higher = more signal;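 note: probe is lysate of COS7 cells overexpressing human LULL1; score merges per-feature 667 nm fluorescence with signal-to-noise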
Torsin-1A-interacting protein 2 (Homo sapiens), sequence (Q8NFQ8 whole entry, looked up): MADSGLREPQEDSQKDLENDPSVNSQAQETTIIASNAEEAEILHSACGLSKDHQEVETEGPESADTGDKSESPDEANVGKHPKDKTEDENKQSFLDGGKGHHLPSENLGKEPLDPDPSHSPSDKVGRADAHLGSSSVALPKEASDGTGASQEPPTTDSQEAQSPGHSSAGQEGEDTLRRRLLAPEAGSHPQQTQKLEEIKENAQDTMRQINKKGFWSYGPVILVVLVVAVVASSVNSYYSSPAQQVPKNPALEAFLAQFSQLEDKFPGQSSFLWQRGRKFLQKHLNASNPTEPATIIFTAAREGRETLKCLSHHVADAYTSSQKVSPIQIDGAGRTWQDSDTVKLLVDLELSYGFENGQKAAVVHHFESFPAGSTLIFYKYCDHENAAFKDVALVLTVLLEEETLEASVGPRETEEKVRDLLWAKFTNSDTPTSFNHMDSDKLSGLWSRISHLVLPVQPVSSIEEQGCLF

[6] = E. coli growth modulation, two-sided OD650, primary screen, E. coli filamentation project, strain DRC41, 24 h (AID 1093); conditions: OD650, 24 h, higher = more signal, called active from +8 up or from −8 down;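 note: MC1000 strain lacking acrAB efflux and sulA so SOS filamentation is blocked; test concentration not given here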
[7] = small-molecule microarray binders of probe aLefty2, primary screen, biochemical, biotinylated probe, 635/667 nm fluorescence (AID 1094); conditions: higher = more signal;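 note: score merges spot fluorescence near 667 nm with spot signal-to-noise ratio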
[8] = tested on: Noggin (protein binding on small-molecule microarray); experiment: Noggin binders on small-molecule microarray, primary screen, biochemical, 635/667 nm fluorescence (AID 1095); conditions: 635 nm fluorescence, higher = more signal;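 note: score merges 667 nm feature fluorescence with signal to noise over triplicate slides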
[9] = target: Neurogenic locus notch homolog protein 3 (Homo sapiens) (UniProt Q9UM47); experiment: NOTCH3 binders on small-molecule microarray, primary screen, biochemical, 635/667 nm fluorescence (AID 1096); conditions: NOTCH3 binding, 635 nm fluorescence, higher = more signal
Neurogenic locus notch homolog protein 3 (Homo sapiens), sequence (Q9UM47 whole entry, looked up): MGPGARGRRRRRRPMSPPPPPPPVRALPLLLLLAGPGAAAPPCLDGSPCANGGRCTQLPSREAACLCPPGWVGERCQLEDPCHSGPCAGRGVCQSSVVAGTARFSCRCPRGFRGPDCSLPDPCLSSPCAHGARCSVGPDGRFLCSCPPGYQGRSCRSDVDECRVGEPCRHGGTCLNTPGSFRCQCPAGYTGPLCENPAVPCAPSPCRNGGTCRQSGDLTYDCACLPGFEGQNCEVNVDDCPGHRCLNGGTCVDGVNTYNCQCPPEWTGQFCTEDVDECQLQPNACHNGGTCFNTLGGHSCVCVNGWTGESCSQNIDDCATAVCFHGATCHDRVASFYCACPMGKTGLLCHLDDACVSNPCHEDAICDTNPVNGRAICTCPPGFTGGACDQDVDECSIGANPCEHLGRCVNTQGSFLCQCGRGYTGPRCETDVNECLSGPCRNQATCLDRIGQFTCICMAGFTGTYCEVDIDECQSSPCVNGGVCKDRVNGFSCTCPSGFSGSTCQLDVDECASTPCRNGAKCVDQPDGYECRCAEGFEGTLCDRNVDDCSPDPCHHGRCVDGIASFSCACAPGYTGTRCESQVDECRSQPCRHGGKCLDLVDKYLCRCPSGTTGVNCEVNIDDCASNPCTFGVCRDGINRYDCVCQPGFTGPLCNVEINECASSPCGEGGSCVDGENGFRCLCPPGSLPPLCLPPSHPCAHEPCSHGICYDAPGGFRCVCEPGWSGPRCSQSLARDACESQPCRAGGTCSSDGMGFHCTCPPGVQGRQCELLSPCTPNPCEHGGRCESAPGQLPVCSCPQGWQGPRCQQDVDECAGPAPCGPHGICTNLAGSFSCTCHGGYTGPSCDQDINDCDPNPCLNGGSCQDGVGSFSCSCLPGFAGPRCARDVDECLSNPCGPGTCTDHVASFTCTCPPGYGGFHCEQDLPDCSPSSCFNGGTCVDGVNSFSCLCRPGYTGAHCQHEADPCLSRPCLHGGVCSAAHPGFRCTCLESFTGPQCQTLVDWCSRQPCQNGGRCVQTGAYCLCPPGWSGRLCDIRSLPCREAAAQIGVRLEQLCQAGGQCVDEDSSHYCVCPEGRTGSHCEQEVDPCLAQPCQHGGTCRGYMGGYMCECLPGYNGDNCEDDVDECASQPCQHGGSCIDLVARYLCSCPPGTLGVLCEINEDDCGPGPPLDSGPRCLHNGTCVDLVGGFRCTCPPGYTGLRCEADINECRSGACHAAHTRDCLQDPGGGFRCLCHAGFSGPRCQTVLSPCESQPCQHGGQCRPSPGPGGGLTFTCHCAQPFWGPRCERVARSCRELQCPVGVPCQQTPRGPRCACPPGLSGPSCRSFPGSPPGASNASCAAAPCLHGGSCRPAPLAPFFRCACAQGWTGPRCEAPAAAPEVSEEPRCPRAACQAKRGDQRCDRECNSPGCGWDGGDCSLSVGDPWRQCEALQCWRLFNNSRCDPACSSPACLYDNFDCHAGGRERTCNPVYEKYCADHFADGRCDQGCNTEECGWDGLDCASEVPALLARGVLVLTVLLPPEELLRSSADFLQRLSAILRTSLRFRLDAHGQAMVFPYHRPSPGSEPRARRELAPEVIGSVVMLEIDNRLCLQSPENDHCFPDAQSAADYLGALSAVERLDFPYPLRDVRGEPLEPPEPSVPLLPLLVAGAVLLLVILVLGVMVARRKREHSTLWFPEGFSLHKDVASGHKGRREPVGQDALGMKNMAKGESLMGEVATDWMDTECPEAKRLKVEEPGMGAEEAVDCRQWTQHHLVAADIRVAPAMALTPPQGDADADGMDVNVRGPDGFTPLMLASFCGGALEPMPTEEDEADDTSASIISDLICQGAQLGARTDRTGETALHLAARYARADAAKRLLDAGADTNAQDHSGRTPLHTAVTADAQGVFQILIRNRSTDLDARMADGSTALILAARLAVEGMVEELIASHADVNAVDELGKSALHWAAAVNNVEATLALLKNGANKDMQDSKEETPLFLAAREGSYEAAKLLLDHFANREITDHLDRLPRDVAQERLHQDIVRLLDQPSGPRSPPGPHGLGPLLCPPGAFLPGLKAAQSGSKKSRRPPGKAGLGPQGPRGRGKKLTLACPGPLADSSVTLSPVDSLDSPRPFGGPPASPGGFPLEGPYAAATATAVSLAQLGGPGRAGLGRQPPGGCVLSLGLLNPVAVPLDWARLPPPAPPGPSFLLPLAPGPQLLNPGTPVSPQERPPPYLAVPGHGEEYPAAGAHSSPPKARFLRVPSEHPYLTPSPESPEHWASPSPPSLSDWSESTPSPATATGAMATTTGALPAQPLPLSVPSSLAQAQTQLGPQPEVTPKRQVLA

[10] = small-molecule microarray binders of probe aEGFR, primary screen, biochemical, biotinylated probe, 635/667 nm fluorescence (AID 1097); conditions: higher = more signal;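 note: probe is a biotinylated anti-EGFR antibody binding compounds printed on slides; score combines fluorescence near 667 nm and signal to noise of each spot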

| Structure (SMILES) | composite z-score [1] | z-score [2] | z-score [3] | z-score [4] | composite z-score [5] | z-score [6] | composite z-score [7] | composite z-score [8] | composite z-score [9] | composite z-score [10] |
| --- | --- | --- | --- | --- | --- | --- | --- | --- | --- | --- |
| CN(C)CCCC[C@@H]1NC(=O)[C@@H]2C[C@H](C(=O)NCCCCCCNC(=O)CS)[C@H](c3cccc(OCCO)c3)N2C1=O | 1.39 | -0.283 (inactive) | -0.0576 (inactive) | -0.471 (inactive) | 1.18 | -0.142 (inactive) | 0.0575 | 0.333 | 0.131 | 0.124 |
| NC(=O)NCC#Cc1ccc2c(c1)[C@]1(C(=O)N2)[C@H](C(=O)Nc2nc3ccccc3s2)[C@H]2C(=O)O[C@H](c3ccccc3)[C@H](c3ccccc3)N2[C@@H]1c1ccc(OCCO)cc1 | -0.006 | 1.83 (inactive) | 1.87 (inactive) | 2.18 (inactive) | 0.963 | 0.976 (inactive) | -0.0616 | 0.479 | 0.353 | -0.138 |
| [N-]=[N+]=NCc1ccccc1[C@H]1OC(c2ccc(OCCCO)cc2)=N[C@@]1(Cc1ccccc1)C(=O)N1CCOCC1 | 1.46 | -2.07 (inactive) | -0.21 (inactive) | -0.0315 (inactive) | 3.51 | -0.522 (inactive) | 0.254 | 0.316 | 1.08 | 0.266 |
| COc1ccccc1CN1C(=O)c2ccccc2[C@](Cc2ccccc2I)(C(=O)NCCCN(C)C)[C@@H]1c1ccc(CO)cc1 | 1.4 | 0.404 (inactive) | -20.1 (active) | -2.96 (inactive) | 3.04 | -5.17 (inactive) | -0.305 | 0.134 | 0.591 | -0.355 |
| Cc1ccc(S(=O)(=O)N2[C@@H](c3ccccc3)C(C(=O)O)=CC[C@H]2c2ccc(C#N)cc2)cc1 | 1.21 | -0.143 (inactive) | 0.612 (inactive) | -0.371 (inactive) | 3.39 | -1.5 (inactive) | -0.003 | -0.495 | 0.721 | -0.0238 |
| COc1ccc(C#Cc2ccc3c(c2)[C@]2(C(=O)N3)[C@H](C(=O)Nc3nc4ccccc4s3)[C@H]3C(=O)O[C@H](c4ccccc4)[C@H](c4ccccc4)N3[C@@H]2c2ccc(OCCO)cc2)cc1 | 1.55 | 3.16 (inactive) | 2.06 (inactive) | 1.64 (inactive) | 2.7 | 0.361 (inactive) | -0.0412 | 0.994 | 1.1 | 0.123 |
| [N-]=[N+]=NCc1ccccc1C[C@]1(C(=O)N2CCOCC2)N=C(c2ccc(OCCCO)cc2)O[C@H]1c1ccccc1CN=[N+]=[N-] | 1.56 | 1.66 (inactive) | 0.284 (inactive) | 16.6 (active) | 3.61 | 0.27 (inactive) | 0.747 | 0.809 | 0.616 | 0.732 |
| [N-]=[N+]=NCc1ccccc1C[C@]1(C(=O)NCc2ccccc2)N=C(c2ccc(OCCCO)cc2)O[C@H]1c1ccccc1CN=[N+]=[N-] | 1.37 | 1.27 (inactive) | 0.736 (inactive) | 22.6 (active) | 3.25 | 1.79 (inactive) | -0.106 | -0.243 | 0.561 | 0.0506 |
| O=C1O[C@@H](c2ccccc2)[C@@H](c2ccccc2)N2[C@@H](c3ccc(OCCO)cc3)[C@]3(C(=O)Nc4ccc(C#CCCO)cc43)[C@@H](C(=O)Nc3nc4ccccc4s3)[C@H]12 | 1.5 | 1.32 (inactive) | 0.415 (inactive) | 1.72 (inactive) | 3.06 | 2.55 (inactive) | -0.0826 | 0.677 | 1.06 | -0.0531 |
| CC(C)CNC(=O)[C@@H]1c2ccccc2C(=O)N(CC23CC4CC(CC(C4)C2)C3)[C@H]1c1ccc(CO)cc1 | 0.797 | -0.998 (inactive) | -1.88 (inactive) | -0.243 (inactive) | 2.69 | -0.109 (inactive) | -0.121 | 0.264 | 0.953 | -0.146 |
| COc1cccc(C[C@H]2C[C@@H](CO[Si](C(C)C)(C(C)C)C(C)C)N3C(=O)[C@@]4(C(C)=O)O[C@@]23[C@@H]2C(=O)N(C)C(=O)[C@@H]24)c1 | 1.56 | 0.368 (inactive) | 0.827 (inactive) | 1.6 (inactive) | 0.189 | -0.929 (inactive) | -0.105 | 0.456 | 1.16 | 0.127 |
| C=C(COC)/C(=C/C[C@H](OC(=O)c1ccncc1)c1cccc(OCCO)c1)c1cnc2ccccc2c1 | 1.54 | -2.15 (inactive) | -0.677 (inactive) | 0.0694 (inactive) | 1.75 | -0.0055 (inactive) | 0.0333 | 1.53 | 1.03 | -0.0025 |
| COc1ccc(C#Cc2ccc3c(c2)[C@]2(C(=O)N3)[C@H](c3ccc(OCCO)cc3)N3[C@H](c4ccccc4)[C@H](c4ccccc4)OC(=O)[C@H]3[C@@H]2C(=O)O)cc1 | 1.54 | 2.83 (inactive) | 0.685 (inactive) | 1.4 (inactive) | 3.21 | 2.57 (inactive) | -0.232 | 1.29 | 1.04 | 0.0649 |
| CC(C)C[C@@H]1NC(=O)[C@@]23C(=O)N[C@@H](Cc4ccccc4)C2[C@H](C)[C@@]2(C)O[C@H]2C3/C=C/C/C=C\CNC(=O)[C@@H](CC(C)C)NC1=O (stereo not given in full) | 1.55 | -0.652 (inactive) | -17.9 (active) | 0.241 (inactive) | 2.16 | -0.313 (inactive) | -0.184 | 0.914 | 0.895 | -0.0814 |
